Sampled rows, rich in hits. Any-hit rate of the full collection: about 4.1%.
PglD DTNB: PglD (C. jejuni) enzyme inhibition | purified PglD enzyme, DTNB colorimetric CoA detection | inhibition, % at 12.5 µM | 360,000 tested, 0.098% active | AID 602405; in the data active = inhibition above about 16%, passing the limit was not always enough
ALR H2O2 inh: human ALR oxidase inhibition via reduced H2O2. P55789. purified ALR, DTT oxidation, H2O2 HRP-luminol luminescence. inhibition, % (concentration not given with the values). 290,000 tested, 3.8% active. AID 485317;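 active = mean replicate inhibition above about 79%, with every replicate also reaching it, limit read from the data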
CASP6 VEID inh: blocks human caspase-6 cleavage activity; AID 686996; P55212; 350,000 tested, 0.53% active; purified caspase-6, Z-VEID-R110 cleavage fluorescence; inhibition, % at 12.5 µM;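 active = mean inhibition across replicates at least about 35%, with every replicate also reaching that limit, limit read from the data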;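 note: 0% = median of neutral control wells and 100% = no fluorescence left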
NSD2 HMT inh: NSD2 (human) methyltransferase inhibition; NSD2 peptide methylation, AlphaScreen, 120 min; inhibition, % at 12.5 µM; 310,000 tested, 0.54% active; in the data active = inhibition above about 50%
Env fusion inh: inhibitors of HIV Env-mediated cell fusion; inhibition, % at 12.3 µM; 360,000 tested, 1.1% active; HeLa-JRFL Env/CEM21 cell fusion, luciferase;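 active = mean replicate inhibition score of at least 50 and every replicate individually at or above 50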;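 note: 0% = plate neutral controls and 100% = maraviroc near 300 nM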
CFTR F508del cor: correctors of CFTR F508del function in bronchial epithelial cells; CFBE cells, YFP halide quenching; stimulated with forskolin plus potentiator P3; % fluorescence drop versus neutral controls; activity (quench increase), % at 7.58 µM; 350,000 tested, 0.36% active; AID 720511;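 active = mean added fluorescence quench of at least 8% versus neutral control, with both replicates also reaching 8%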;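 note: cells transiently co-express mutant CFTR-F508del with the halide-sensitive YFP; corrector assay measuring rescue of mutant channel to the surface after 24 h compound exposure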
* = called active by the depositor; ? = inconclusive; · = not tested or not shown; ! = repeats disagree; [ ] = dose if it differs, or a comment.

SMILES | PglD DTNB | ALR H2O2 inh | CASP6 VEID inh | NSD2 HMT inh | Env fusion inh | CFTR F508del cor
CCCNC(=O)[C@H]1[C@H](CO)[C@H]2Cn3c(ccc(-c4ccc(F)cc4)c3=O)[C@H]2N1CCC | 1 | · | -2 | · | · | ·
C[C@H](CO)N1C[C@H](C)[C@H](CN(C)CC2CCCCC2)Oc2c(NS(=O)(=O)c3cn(C)cn3)cccc2C1=O | 1 | · | · | · | -8[16.7 µM] | -3
CCN(CC)c1ccc(CNc2nc3ccccc3n2CCN2CCOCC2)cc1 | -2 | 98* | -3 | 3 | 44 | 1
CN(C)c1ccc2nc3ccc(=O)cc-3sc2c1 | 3 | · | 4 | 13 | 66* | 0
O=C(O)C[C@H]1CC[C@@H](NC(=O)Nc2ccccc2)[C@@H](CO)O1 | -1 | · | -5 | · | -26[16.7 µM] | 0
Clc1ccc(SCc2cn3ccccc3n2)cc1 | · | -12 | 2 | 0 | -44 | 2
Cc1cccc(CSC2=NCCN2C(=O)C2CC2)c1 | 12 | 8 | · | 0 | · | ·
CSc1nc2ccc3nc(NC(=O)c4ccc(Cl)s4)sc3c2s1 | 2 | 91* | · | · | · | ·
C[C@H]1CN([C@@H](C)CO)C(=O)c2cc(NC(=O)Cn3cnnn3)ccc2O[C@@H]1CN(C)C(=O)Nc1ccc(F)cc1 | -3 | · | -1 | · | -13[16.7 µM] | -3
COc1ccc(/C=C2\SC(=S)N(CCC(=O)Nc3ccccc3C(=O)O)C2=O)cc1 | -1 | -4 | 1 | 18 | 19 | 6
C[C@H](CO)N1C[C@H](C)[C@@H](CN(C)Cc2ccccc2)Oc2ccc(NS(C)(=O)=O)cc2CC1=O | -2 | · | -1 | · | 5[16.7 µM] | 0
Cc1ccc(-c2nc(Nc3cccc(O)c3)c3ccccc3n2)cc1 | 0 | -129 | 5 | -3 | 3 | 1
Cc1cc(-c2nnc(SCC(=O)NC3CCCC3)o2)no1 | -7 | -6 | · | 5 | · | ·
COc1ccc2c3c(n(C)c2c1)[C@@H](CO)N(CC1CC1)CC31CCN(C(=O)CN(C)C)CC1 | · | · | -45 | · | · | 0
c1ccc(Nc2c3c(nc4ccccc24)CCC3)cc1 | · | · | -41 | 2 | 7 | -1
Nc1ccc2oc(-c3ccccc3Cl)nc2c1 | -6 | · | -2 | -4 | · | -2
COc1ccccc1NC(=O)N(C)C[C@@H]1Oc2ncc(C#CCN(C)C)cc2C(=O)N([C@H](C)CO)C[C@@H]1C | 3 | · | 3 | · | -8[16.7 µM] | 2
COc1ccc(N2CCN(CCCNC(=O)CCC(=O)N3CCOc4ccc(Cl)cc43)CC2)cc1 | 4 | 99* | -37 | 24 | 23 | 2
CC(/C=N\NC(=O)Cn1c(C)nc2ccccc21)=C\c1ccccc1 | 4 | -4 | · | -1 | 86* | ·
COc1cc(NC(=O)C2CCCN(S(=O)(=O)c3cnc[nH]3)C2)cc(OC)c1 (configuration not stated) | 0 | 98* | -3 | · | 10 | 1
CCc1nnc(NC(=O)CSc2nc(-c3ccccc3)cc(-c3ccc(F)cc3)c2C#N)s1 | -4 | 1 | · | -1 | 3 | ·
COc1ccc(NC(=O)CSc2nc3c(cc2C#N)CN(C)CC3)cc1 | 4 | 97* | · | 1 | · | ·
O=C(c1cccnc1)N1C[C@H]2[C@@H](c3ccccc31)[C@H](CO)N2C(=O)C1CCOCC1 | 0 | · | -1 | · | · | 0
O=C1C(N2CCOCC2)=C(n2nnc3ccccc32)C(=O)c2ccccc21 | 2 | -17 | · | 117* | 80* | ·
Cc1ccc(NC(=O)CN2C(=O)S/C(=C/c3ccc(-c4cccc(C(=O)O)c4)o3)C2=O)cc1 | · | · | · | 0 | 3 | 0
SMILES | PglD DTNB | ALR H2O2 inh | CASP6 VEID inh | NSD2 HMT inh | Env fusion inh | CFTR F508del cor
Cc1ccc(NC(=O)CN(c2ccc3c(c2)OCO3)S(=O)(=O)c2c(C)n[nH]c2C)cc1 | 3 | 90* | 4 | · | -16 | -3
COc1cccc(N2[C@@H](CC(C)=O)c3ccccc3S2(=O)=O)c1 | -4 | -1 | 7 | · | 1 | 3
C/C=C/c1ccc([C@H]2[C@@H](CO)N3C(=O)CN(Cc4ccc(C)cc4)C[C@H]23)cc1 | · | · | 2 | · | · | 2
CC1(C)Cc2c(C#N)c(N)n(-c3ccccc3)c(=S)c2CO1 | -2 | -30 | 14 | 0 | 7 | 1
O=C1CCCCCN1Cc1nnc(SCc2nc3ccccc3s2)n1-c1ccccn1 | -1 | · | · | -1 | -82 | ·
CCCc1cc(=O)[nH]c(Nc2ccc(N3CCCCC3)cc2)n1 | 1 | 98* | · | 21 | -21 | ·
CC(Oc1cccc(Cl)c1)C(=O)N(C)CC(=O)Nc1ccc(N2CCOCC2)cc1 (configuration not stated) | · | 93* | 1 | 4 | ? | 3
O=C(O)COc1cccc(/C=C2/SC(=S)N(Cc3ccccc3)C2=O)c1 | -1 | 6 | 25 | 4 | -5 | -1
CCN(CC)c1cccc(OCC(=O)N(C)CCC#N)c1 | 2 | 98* | 0 | -2 | · | ·
CCOc1cc(CNc2cccc3[nH]c(C)nc23)ccc1OC | -4 | 98* | -1 | 6 | 10 | -1
C#Cc1ccc(NC(=O)C2(C)CCN2C(=O)c2cc(C)n(C)n2)cc1 (configuration not stated) | -4 | · | 1 | -1 | · | 8.1*
CCCNC(=O)N1C[C@@H]2[C@H](c3ccccc31)[C@@H](CO)N2C(=O)NCCC | -2 | · | -2 | · | · | 0
CC(C)OCCCNC1=C(Cl)C(=O)c2ccccc2C1=O | 4 | · | 25 | 38 | -10 | 1
O=C(CSC1=NC(=O)C(c2ccccc2)C(=O)N1)Nc1ccccc1Cl (configuration not stated) | 2 | 99* | · | -1 | · | ·
O=c1[nH]c(/C=C\c2ccccc2F)nc(O)c1[N+](=O)[O-] | -3 | 97* | 10 | 3 | -3 | 2
COc1ccc(OC)c(NC(=O)c2c3c(nc4ccccc24)CCC3)c1 | -2 | -21 | 3 | 0 | · | -1
Nc1ccc(NC(=O)NC2CCCCC2)cc1 | -1 | 99* | -5 | 2 | -6 | 1
